RBX1-CUL1 inh – inhibitors of human ROC1-CUL1 ubiquitin ligase activity; inhibition, % at 10 µM; AID 1347404; 140,000 tested, 0.6% active; in vitro K48 di-Ub FRET, acceptor:donor ratio, 45 min; in the data active = inhibition above about 25%
Target sequence (P62877 whole entry, looked up): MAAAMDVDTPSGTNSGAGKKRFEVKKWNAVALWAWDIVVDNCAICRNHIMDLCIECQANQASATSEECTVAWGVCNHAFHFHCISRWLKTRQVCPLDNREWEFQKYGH
Target sequence (Q13616 whole entry, looked up): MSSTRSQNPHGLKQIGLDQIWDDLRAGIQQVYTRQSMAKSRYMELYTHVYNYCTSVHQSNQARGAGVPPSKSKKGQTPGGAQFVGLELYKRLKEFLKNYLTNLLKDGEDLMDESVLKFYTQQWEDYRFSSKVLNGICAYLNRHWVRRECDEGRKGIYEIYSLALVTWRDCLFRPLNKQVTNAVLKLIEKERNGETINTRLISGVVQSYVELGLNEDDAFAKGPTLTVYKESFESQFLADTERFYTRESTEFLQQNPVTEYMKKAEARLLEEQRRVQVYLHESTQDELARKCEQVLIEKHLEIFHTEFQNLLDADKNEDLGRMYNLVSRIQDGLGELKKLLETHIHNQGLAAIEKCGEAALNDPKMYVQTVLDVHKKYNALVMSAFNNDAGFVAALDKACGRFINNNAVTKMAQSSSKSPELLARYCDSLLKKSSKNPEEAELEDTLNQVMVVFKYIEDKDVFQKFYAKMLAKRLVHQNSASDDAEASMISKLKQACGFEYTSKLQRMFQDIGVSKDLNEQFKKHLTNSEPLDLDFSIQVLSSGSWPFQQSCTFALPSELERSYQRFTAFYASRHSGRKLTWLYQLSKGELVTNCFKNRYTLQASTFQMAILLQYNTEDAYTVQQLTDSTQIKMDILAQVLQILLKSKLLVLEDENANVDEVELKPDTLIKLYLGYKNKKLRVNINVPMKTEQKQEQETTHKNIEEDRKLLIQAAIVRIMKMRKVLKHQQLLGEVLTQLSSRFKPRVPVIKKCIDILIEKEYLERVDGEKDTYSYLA
Numbers stand for hits; 0 = inactive. The sample as a whole holds a higher share of hits than the screen did.

SMILES | RBX1-CUL1 inh
COC(=O)c1ccc2[nH]c(C)c(CN3CCCC(C)C3)c(=O)c2c1 (stereo not given) | 0
CC(=C/c1ccccc1)/C=C1\SC(=S)N(C(C(=O)O)c2ccccc2)C1=O (stereo not given) | 105
CNC(=S)NCCSCc1nc[nH]c1C | 0
COC(=O)COc1ccccc1/C=C1/C(=O)N(c2ccc(Cl)cc2)C(=S)N1C | 0
CC(=O)OCC12CCC(O1)C1C(=O)OC(=O)C12C (stereo not given) | 0
c1ccc2c(c1)nnn2CN(Cn1nnc2ccccc21)Cn1nnc2ccccc21 | 0
COc1cc(/C=C2\C(=O)NN(c3ccc(Br)cc3)C2=O)cc(OC)c1OC | 0
CC(c1nccs1)N(C)C(=O)c1coc(CN2CCN(c3ccccc3F)CC2)n1 (stereo not given) | 0
CC(=O)C1CCCCCCCCCCC1=O (stereo not given) | 0
CCOc1cc(C2C(C(=O)c3cc4ccccc4o3)C(=O)C(=O)N2c2nnc(SCc3ccccc3)s2)ccc1O (stereo not given) | 65
Cc1ccc(C(=O)O)cc1-c1ccc(/C=C2\SC(=O)N(Cc3ccccc3F)C2=O)o1 | 50.2
Cc1ccc(CN(C(=O)Nc2ccc(Cl)cc2)c2nnc3n2CCCCC3)cc1 | 0
Cc1c(Cl)cccc1N1C(=O)/C(=C/c2cccn2-c2cccc(C(=O)O)c2)C(=O)NC1=S | 101
CCOc1cc(C(c2c(C)[nH]n(-c3ccccc3)c2=O)c2c(C)[nH]n(-c3ccccc3)c2=O)ccc1O | 39
O=C1C=CC(Br)=CC(C(=O)/C=C/c2ccc(F)cc2)C1=O (stereo not given) | 0
Cc1cc(/C=C2\C(=O)NC(=S)N(c3ccc(Cl)cc3)C2=O)c(C)n1-c1ccc(Cl)cc1 | 0
CC(C)NS(=O)(=O)c1cccnc1Cl | 0
CC(=O)N1c2ccccc2C(=O)C1C (stereo not given) | 0
O=C1NN(c2ccc(I)cc2)C(=O)/C1=C\c1cc(Br)ccc1O | 29
CC(=O)Oc1ccc(OC(C)=O)c2c1C1CCCCC1=C1CCCCC12 (stereo not given) | 0
COc1ccc(C2NN=C3c4c(c5cc(C)ccc5n4C)CCC32)cc1OC (stereo not given) | 0
CCOc1ccc(Br)cc1/C=C1/C(=O)NN(c2ccc(I)cc2)C1=O | 0
Cc1[nH]n(-c2ccccc2)c(=O)c1C(C[N+](=O)[O-])c1ccc(Cl)cc1 (stereo not given) | 0
Cc1nnnn1CC(=O)Nc1ccc(F)cc1 | 0
COC(=O)c1csc([N+](=O)[O-])c1SC(C)=O | 76.9
SMILES | RBX1-CUL1 inh
Cc1ccc(C(C)NC(=O)C2C3CCC(C3)C2C(=O)O)cc1C (stereo not given) | 0
CC1(Nc2ccccc2)C(=O)c2ccccc2C1=O | 0
OC1c2ccccc2CCc2sccc21 (stereo not given) | 0
C#CCN(C(C)=O)c1ccc(OC)cc1 | 0
C=CCN1C(=O)C2(Nc3ccccc3C(=O)N2c2ccc(C)cc2)c2ccccc21 (stereo not given) | 0
CN1CCCN(C(=O)c2ccc(-c3ccccc3)cc2)CC1 | 0
CCc1ccccc1C1C(=O)c2ccccc2C1=O | 0
CCN(CC)CCN1C(=O)CC2Sc3ccc(OC)cc3N=C21 (stereo not given) | 0
CCCOc1ccc(S(=O)(=O)N2CCC(C(N)=O)CC2)cc1C | 0
O=C(O)CN1C(=O)/C(=C2\SC(=S)N(C(Cc3ccccc3)C(=O)O)C2=O)c2ccccc21 (stereo not given) | 0
COC(=O)C1=C(C(=O)OC)C2CC1C1ON(c3ccccc3)C(c3ccccc3)C21 (stereo not given) | 0
Cn1c(=O)c2ncn(CC(=O)Nc3ccc(-c4cc5ccccc5oc4=O)cc3)c2n(C)c1=O | 0
C/C=C/c1nc(SC)c(C#N)c(=O)[nH]1 | 62
COc1ccc(C2C3=C(N=c4s/c(=C/c5ccc(C(=O)O)cc5)c(=O)n42)c2ccccc2CC3)cc1 (stereo not given) | 76
CC(C)c1cc(CN2CCCC(CNC(=O)c3ccco3)C2)[nH]n1 (stereo not given) | 0
O=C1S/C(=C\c2ccc(Cl)cc2)C(=O)N1Cc1ccccc1 | 0
CCCCN1C(=O)C(=C/C=C/c2ccco2)C(=O)N(CCCC)C1=S | 31.2
COc1cccc(CN2CCCC3(CCN(Cc4nccn4C)C3)C2=O)c1 (stereo not given) | 0
O=C1/C(=C\c2cccc(O)c2)SC(=S)N1c1ccccc1 | 0
O=C1Nc2ccccc2C(=O)C1N1CCOCC1 (stereo not given) | 0
O=C1NN(c2ccc(F)c(Cl)c2)C(=O)/C1=C\c1cccc(OC(=O)c2cccs2)c1 | 97
Cc1ncsc1C(=O)N1CCC2(CCCN(CCCc3ccccc3)C2=O)C1 (stereo not given) | 0
CCn1nc(C)c(CN2CCC3(CCCN(CCOC)C3=O)C2)c1C (stereo not given) | 0
Cc1cc(C)c(C(=O)O)c(C)c1CC(C)(C)C | 0
c1ccc2c(c1)ccc1nsnc12 | 0
